Data reported in PubChem BioAssay (NCI).
The panel holds about 83,000 compounds, 20% with a hit somewhere; the sample as a whole holds those more often.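 Compound tested at a single concentration for 48 hours in 96-well plates; a percent growth value below 10 was scored as active.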 The source made the active and inactive calls.

These compounds were tested on MDA-MB-468 breast (assay: NCI-60 one-dose screen, 48 h (100 = growth as untreated, 0 = no growth, -100 = all killed)). Conditions: 10 µM unless noted.

Compound | growth
CCn1c(Cc2ccccc2Nc2c(Cl)cccc2Cl)nnc1SCC(=O)NN1C(=O)/C(=C/c2cccc(OC)c2OC)SC1=S | 99.5% (inactive)
O=C(/C=C/c1ccccc1)c1cccc2ccccc12 | -2.6% (active)
COc1cc(Cl)cc(-c2nn(-c3cccc(NC(=O)Nc4ccc(Cl)c(C(F)(F)F)c4)c3)cc2-c2ccncc2)c1 | -14.4% (active)
C=CCn1c(SCC(=O)Nc2cccc(C(=O)/C=C/c3ccc(Cl)cc3)c2)nc2ccccc2c1=O | 107% (inactive)
CN(C)c1cccc2[nH]c(-c3[nH]ncc3Nc3ccnc(N)n3)nc12 | -67.5% (active)
COc1ccc(-c2csc(NC(=O)CN3CCN(CCO)CC3)n2)cc1NS(=O)(=O)c1cccc2c(N(C)C)cccc12 | 55.6% (inactive)
CN(C)/C=C1\SC(=Nc2ccc(Cl)cc2)NC1=O | 110% (inactive)
O=C1NC(c2ccc(Cl)c(Cl)c2)=C/C1=C\c1ccccc1 | 63.3% (inactive)
Cc1ccc(/C=N/Nc2nc(Nc3ccccc3)nc(-n3nc(C)cc3C)n2)cc1 | 60.9% (inactive)
O=C(O)c1ccc(-c2nn(-c3ccc(C(=O)O)cc3)cc2CNc2ccc(Br)cc2)cc1 | 114% (inactive)
CCn1c(Cc2ccccc2Nc2c(Cl)cccc2Cl)nnc1SCC(=O)Nc1cccc(OC)c1 | 75% (inactive)
COc1ccc(/C=C(\C#N)c2ccc(OC)cc2)cc1 | 7.49% (active)
F | 40.9% [6.87 mM] (inactive)
NC(CSC(c1ccccc1)(c1ccccc1)c1ccc2c(c1)OCO2)C(=O)O (stereo unspecified) | -56.6% (active)
CC[C@]12C=CCN3CC[C@@]4(c5ccc(OC)cc5N(C)[C@H]4[C@@](O)(C(=O)OC)[C@@H]1OC(=O)CCCN1CCOCC1)[C@@H]32 | 108% (inactive)
NC(=NCCCOc1ccc(F)cc1)Nc1ccc(Cl)c(Cl)c1 | 41% (inactive)
O=C1c2ccccc2C(=O)c2c(Nc3ccc(CCO)cc3)ccc(O)c21 | 38% (inactive)
O=C(Nc1ccccc1)Oc1cccc2cccnc12 | 96.9% (inactive)
Nc1ccccc1NC(=O)CCCCC(=O)Nc1ccc2c(c1)/C(=C/c1ccc[nH]1)C(=O)N2 | 50.4% (inactive)
CCCCN(CCCC)CCC(=O)c1ccc(OC)c2ccccc12 | -18.7% (active)
CC[N+](CC)=c1sc2c(s1)C(c1ccc(Cl)cc1)Oc1ccc(Cl)cc1-2 (stereo unspecified) | -4.17% (active)
CNC(=O)c1cc(Oc2ccc3nc(NC(C)=O)sc3c2)ccn1 | 100% (inactive)
CCOC(=O)Nc1ccc2c3c(cccc13)-c1ccccc1-2 | -11.5% (active)
COc1cc(-c2csc(NC(=O)c3cc(C(F)(F)F)cc(C(F)(F)F)c3)n2)cc(OC)c1OC | 6.71% (active)
O=C(COc1ccc(/C=C2\Cc3ccccc3C2=O)cc1)c1ccc(Cl)cc1 | 111% (inactive)
O=C(Nc1cccc(-n2cc(-c3ccncc3)c(-c3ccc(Cl)c(O)c3)n2)c1)Nc1cccc(C(F)(F)F)c1 | 10.5% (inactive)
